# What was measured:
# [1] = target: Calcium/calmodulin-dependent protein kinase type II subunit alpha (Homo sapiens) (UniProt Q9UQM7); settings: at 1 µM;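 note: reported value is a mean percent inhibition of CAMK2A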
# [2] = target: Calcium/calmodulin-dependent protein kinase type II subunit delta (Homo sapiens) (UniProt Q13557); settings: at 0.1 µM
# [3] = target: Calcium/calmodulin-dependent protein kinase type II subunit delta (Homo sapiens) (UniProt Q13557); settings: at 1 µM
# [4] = target: T1, Calcium/calmodulin-dependent protein kinase type IV (Homo sapiens) (UniProt Q16566); settings: at 0.1 µM
# T1 sequence (whole entry): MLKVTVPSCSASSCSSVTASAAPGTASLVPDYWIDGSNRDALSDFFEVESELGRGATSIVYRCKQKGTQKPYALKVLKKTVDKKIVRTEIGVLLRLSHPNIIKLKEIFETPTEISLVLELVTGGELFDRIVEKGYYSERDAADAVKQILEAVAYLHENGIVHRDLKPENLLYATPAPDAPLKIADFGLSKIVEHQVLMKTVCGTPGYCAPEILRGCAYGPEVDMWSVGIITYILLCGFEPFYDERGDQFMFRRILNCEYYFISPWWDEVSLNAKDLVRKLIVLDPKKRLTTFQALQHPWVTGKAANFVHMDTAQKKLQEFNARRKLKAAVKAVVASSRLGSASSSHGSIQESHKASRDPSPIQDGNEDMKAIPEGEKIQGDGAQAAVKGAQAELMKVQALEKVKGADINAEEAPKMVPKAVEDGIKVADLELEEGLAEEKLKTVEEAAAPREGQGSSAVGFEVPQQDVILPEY
# [5] = target: T1, Calcium/calmodulin-dependent protein kinase type IV (Homo sapiens); settings: at 1 µM
# [6] = target: T2, Serine/threonine-protein kinase Chk1 (Homo sapiens) (UniProt O14757); settings: at 0.1 µM
# T2 sequence (whole entry): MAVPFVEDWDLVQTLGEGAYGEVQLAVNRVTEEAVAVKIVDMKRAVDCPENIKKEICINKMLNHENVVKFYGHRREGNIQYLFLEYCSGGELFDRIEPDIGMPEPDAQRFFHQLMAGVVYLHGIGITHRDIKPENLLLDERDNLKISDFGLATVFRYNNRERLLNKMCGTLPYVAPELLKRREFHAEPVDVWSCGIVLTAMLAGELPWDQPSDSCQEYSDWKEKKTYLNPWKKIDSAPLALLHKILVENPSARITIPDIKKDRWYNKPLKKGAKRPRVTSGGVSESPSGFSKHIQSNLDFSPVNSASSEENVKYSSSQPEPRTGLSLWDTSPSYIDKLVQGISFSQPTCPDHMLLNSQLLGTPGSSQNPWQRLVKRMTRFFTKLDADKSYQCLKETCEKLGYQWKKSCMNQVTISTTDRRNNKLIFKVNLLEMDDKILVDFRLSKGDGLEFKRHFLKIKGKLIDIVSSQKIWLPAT
# [7] = target: T2, Serine/threonine-protein kinase Chk1 (Homo sapiens); settings: at 1 µM
# [8] = target: Serine/threonine-protein kinase Chk2 (Homo sapiens) (UniProt O96017); settings: at 0.1 µM
# Sequence of Serine/threonine-protein kinase Chk2 (Homo sapiens) (O96017 whole entry): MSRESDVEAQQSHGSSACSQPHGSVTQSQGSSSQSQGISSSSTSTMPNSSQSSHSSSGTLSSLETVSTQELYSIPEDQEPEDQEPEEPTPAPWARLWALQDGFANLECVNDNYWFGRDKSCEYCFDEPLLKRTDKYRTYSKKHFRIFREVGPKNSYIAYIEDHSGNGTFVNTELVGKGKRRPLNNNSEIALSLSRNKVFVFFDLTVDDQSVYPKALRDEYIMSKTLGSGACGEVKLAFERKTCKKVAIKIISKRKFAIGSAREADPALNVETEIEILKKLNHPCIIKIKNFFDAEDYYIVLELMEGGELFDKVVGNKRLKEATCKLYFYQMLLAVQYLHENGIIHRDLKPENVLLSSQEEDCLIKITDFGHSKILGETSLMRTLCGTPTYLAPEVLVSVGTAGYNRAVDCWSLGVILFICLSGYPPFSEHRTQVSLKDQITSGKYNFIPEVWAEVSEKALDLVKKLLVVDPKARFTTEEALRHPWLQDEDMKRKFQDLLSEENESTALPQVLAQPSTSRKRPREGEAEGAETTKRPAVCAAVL
# [9] = target: Serine/threonine-protein kinase Chk2 (Homo sapiens) (UniProt O96017); settings: at 1 µM
# [10] = target: Death-associated protein kinase 1 (Homo sapiens) (UniProt P53355); settings: at 0.1 µM
# Sequence of Death-associated protein kinase 1 (Homo sapiens) (P53355 whole entry, looked up): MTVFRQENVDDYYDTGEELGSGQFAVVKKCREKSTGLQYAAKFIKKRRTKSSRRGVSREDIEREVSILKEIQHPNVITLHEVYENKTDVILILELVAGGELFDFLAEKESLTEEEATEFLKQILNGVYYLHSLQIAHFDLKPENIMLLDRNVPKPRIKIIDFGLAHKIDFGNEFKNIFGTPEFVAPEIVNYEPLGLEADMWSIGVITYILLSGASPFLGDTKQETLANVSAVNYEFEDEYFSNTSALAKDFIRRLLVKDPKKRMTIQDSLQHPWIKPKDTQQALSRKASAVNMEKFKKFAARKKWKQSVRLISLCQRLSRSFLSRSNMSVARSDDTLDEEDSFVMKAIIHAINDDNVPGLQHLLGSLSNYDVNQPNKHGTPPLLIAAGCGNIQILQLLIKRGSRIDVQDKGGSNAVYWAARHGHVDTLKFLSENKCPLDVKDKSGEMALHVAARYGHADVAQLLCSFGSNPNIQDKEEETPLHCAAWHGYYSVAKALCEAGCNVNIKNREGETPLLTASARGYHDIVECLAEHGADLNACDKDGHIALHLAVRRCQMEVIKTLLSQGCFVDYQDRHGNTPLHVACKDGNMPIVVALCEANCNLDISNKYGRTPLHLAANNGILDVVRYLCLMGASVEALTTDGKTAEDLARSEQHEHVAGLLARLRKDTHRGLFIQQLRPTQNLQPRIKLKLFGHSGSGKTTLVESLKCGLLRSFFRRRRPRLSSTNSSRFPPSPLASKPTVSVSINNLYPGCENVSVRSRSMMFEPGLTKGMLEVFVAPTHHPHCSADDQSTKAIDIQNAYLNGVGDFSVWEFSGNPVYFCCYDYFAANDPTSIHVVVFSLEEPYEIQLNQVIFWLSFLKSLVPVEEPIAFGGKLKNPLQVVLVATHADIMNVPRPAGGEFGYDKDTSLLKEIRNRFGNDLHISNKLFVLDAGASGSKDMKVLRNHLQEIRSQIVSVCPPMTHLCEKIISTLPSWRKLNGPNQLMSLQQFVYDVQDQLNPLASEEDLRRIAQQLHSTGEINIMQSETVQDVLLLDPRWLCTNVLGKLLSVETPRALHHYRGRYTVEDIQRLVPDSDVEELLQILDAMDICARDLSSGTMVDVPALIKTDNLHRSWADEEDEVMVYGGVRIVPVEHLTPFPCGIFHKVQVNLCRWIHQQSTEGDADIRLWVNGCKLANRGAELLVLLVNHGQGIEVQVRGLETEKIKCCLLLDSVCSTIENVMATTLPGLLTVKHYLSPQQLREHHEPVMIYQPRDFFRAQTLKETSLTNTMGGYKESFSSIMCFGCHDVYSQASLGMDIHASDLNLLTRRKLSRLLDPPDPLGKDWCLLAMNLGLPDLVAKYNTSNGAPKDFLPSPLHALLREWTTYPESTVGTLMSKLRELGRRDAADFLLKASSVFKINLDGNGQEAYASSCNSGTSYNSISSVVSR
# [11] = target: Death-associated protein kinase 1 (Homo sapiens) (UniProt P53355); settings: at 1 µM
# [12] = target: T3, Serine/threonine-protein kinase DCLK2 (Homo sapiens) (UniProt Q8N568); settings: at 0.1 µM
# T3 sequence (whole entry): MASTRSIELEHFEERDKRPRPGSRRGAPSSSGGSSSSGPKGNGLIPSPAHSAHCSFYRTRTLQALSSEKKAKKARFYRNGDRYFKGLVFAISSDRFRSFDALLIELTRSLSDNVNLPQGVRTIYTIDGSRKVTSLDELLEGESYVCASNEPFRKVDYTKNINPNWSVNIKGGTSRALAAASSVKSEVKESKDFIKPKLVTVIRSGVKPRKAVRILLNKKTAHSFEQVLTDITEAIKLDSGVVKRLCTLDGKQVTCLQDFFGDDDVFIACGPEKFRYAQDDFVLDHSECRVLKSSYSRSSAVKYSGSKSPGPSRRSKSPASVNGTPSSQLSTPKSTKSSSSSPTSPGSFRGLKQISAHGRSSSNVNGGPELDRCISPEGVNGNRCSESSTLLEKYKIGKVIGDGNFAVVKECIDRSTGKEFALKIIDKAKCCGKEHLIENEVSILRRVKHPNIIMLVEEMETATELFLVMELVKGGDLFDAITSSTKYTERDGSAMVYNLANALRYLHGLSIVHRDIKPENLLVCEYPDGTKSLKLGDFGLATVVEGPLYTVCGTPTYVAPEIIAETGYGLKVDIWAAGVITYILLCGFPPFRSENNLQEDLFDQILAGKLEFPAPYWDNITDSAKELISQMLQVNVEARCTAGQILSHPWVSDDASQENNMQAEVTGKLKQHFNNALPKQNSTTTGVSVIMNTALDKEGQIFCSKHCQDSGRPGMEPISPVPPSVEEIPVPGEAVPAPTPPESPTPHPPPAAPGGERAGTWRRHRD
# [13] = target: T3, Serine/threonine-protein kinase DCLK2 (Homo sapiens); settings: at 1 µM
# [14] = target: MAP kinase-activated protein kinase 2 (Homo sapiens) (UniProt P49137); settings: at 0.1 µM
# [15] = target: MAP kinase-activated protein kinase 2 (Homo sapiens) (UniProt P49137); settings: at 1 µM
# [16] = target: MAP kinase-activated protein kinase 3 (Homo sapiens) (UniProt Q16644); settings: at 0.1 µM
# Sequence of MAP kinase-activated protein kinase 3 (Homo sapiens) (Q16644 whole entry, looked up): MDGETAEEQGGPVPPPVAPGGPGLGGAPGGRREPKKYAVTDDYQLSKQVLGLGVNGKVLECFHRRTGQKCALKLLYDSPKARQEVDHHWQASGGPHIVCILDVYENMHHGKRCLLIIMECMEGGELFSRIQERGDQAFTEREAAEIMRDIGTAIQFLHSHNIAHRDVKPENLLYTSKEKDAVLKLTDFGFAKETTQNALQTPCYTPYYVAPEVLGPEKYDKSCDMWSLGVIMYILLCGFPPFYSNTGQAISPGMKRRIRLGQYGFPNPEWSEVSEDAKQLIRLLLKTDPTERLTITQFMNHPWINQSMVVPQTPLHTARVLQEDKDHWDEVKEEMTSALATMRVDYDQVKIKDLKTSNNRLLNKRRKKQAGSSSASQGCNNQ
# [17] = target: MAP kinase-activated protein kinase 3 (Homo sapiens) (UniProt Q16644); settings: at 1 µM
# [18] = target: Serine/threonine-protein kinase MARK1 (Homo sapiens) (UniProt Q9P0L2); settings: at 0.1 µM
# Sequence of Serine/threonine-protein kinase MARK1 (Homo sapiens) (Q9P0L2 whole entry, looked up): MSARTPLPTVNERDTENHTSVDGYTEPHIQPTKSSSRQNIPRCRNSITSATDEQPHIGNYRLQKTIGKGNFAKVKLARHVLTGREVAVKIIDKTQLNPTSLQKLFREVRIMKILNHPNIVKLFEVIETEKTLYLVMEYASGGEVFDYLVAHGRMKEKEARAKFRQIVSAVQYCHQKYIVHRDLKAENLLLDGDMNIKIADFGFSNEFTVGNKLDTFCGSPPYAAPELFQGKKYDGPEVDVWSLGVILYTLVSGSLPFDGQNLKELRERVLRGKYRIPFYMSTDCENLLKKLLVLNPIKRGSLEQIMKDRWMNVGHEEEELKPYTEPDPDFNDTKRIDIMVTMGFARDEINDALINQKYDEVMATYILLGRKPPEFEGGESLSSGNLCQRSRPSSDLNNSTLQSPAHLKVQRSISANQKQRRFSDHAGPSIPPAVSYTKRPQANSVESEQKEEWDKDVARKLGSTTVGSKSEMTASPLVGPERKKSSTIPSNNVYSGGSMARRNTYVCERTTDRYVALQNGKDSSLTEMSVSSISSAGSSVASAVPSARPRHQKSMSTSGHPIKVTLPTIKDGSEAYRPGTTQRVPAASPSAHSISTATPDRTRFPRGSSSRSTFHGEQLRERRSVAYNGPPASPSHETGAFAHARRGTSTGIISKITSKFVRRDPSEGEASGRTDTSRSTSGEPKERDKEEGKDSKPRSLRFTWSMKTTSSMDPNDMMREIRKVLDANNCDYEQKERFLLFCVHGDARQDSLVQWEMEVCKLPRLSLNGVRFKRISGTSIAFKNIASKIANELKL
# [19] = target: Serine/threonine-protein kinase MARK1 (Homo sapiens) (UniProt Q9P0L2); settings: at 1 µM
# [20] = target: MAP/microtubule affinity-regulating kinase 3 (Homo sapiens) (UniProt P27448); settings: at 0.1 µM;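 note: mean percent inhibition of MARK3 kinase activity, measured within the GSK PKIS screening panel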
# Sequence of MAP/microtubule affinity-regulating kinase 3 (Homo sapiens) (P27448 whole entry, looked up): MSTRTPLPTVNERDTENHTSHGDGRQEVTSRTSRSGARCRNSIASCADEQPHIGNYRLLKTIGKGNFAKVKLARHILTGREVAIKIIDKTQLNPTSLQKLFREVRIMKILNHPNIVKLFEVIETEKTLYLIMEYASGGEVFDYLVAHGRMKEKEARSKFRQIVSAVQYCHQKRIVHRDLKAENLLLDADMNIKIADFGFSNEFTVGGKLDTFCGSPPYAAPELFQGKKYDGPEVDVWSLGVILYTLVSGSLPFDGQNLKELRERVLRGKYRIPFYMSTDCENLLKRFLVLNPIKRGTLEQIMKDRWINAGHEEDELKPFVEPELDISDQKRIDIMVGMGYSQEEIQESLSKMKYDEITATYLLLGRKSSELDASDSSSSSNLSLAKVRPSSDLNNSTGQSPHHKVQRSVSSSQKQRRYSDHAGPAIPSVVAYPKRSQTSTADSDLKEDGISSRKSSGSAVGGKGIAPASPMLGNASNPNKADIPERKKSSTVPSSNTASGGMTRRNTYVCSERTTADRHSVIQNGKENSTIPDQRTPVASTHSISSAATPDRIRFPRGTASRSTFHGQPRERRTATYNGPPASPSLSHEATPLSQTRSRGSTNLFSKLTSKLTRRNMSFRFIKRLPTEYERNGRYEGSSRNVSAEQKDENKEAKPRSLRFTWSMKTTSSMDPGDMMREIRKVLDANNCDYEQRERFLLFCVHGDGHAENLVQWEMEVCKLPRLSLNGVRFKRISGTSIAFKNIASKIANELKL
# Sequence of Calcium/calmodulin-dependent protein kinase type II subunit delta (Homo sapiens) (Q13557 whole entry): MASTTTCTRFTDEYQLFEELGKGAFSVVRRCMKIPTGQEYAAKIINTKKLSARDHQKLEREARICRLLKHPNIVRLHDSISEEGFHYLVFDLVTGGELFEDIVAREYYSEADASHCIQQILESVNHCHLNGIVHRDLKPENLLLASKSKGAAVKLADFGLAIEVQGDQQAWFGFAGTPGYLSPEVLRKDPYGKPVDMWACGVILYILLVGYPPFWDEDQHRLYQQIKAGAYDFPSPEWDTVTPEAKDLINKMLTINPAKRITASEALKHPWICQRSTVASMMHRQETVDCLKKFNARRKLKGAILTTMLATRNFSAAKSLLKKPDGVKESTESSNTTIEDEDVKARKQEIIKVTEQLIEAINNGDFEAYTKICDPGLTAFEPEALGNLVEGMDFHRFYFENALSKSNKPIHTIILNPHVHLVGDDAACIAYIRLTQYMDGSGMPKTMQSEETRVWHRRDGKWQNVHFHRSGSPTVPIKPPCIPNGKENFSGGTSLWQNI
# Sequence of Calcium/calmodulin-dependent protein kinase type II subunit alpha (Homo sapiens) (Q9UQM7 whole entry): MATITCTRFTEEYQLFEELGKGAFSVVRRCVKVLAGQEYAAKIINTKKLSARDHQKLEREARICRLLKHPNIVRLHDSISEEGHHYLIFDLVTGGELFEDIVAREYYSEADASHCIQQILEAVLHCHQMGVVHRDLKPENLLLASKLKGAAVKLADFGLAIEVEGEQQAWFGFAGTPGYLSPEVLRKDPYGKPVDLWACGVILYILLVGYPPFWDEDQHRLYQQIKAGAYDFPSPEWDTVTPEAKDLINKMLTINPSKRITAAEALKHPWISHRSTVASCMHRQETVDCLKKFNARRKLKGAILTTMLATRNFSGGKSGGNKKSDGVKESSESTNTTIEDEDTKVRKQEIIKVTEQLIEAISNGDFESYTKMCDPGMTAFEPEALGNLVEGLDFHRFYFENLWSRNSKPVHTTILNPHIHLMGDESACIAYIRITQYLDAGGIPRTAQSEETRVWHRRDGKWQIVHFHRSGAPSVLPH
SMILES,inhibition [1],inhibition [2],inhibition [3],inhibition [4],inhibition [5],inhibition [6],inhibition [7],inhibition [8],inhibition [9],inhibition [10],inhibition [11],inhibition [12],inhibition [13],inhibition [14],inhibition [15],inhibition [16],inhibition [17],inhibition [18],inhibition [19],inhibition [20]
NS(=O)(=O)c1ccc(Nc2cc(-c3ccc(O)c(F)c3)n[nH]2)cc1,-4.72%,-3.72%,1.69%,0.82%,0.53%,-5.01%,8.18%,-1.68%,3.93%,-2.1%,-3.49%,2.54%,-2.22%,-1.97%,-1.79%,-0.95%,-0.99%,0.41%,8.64%,0.26%
COc1ccc2ncn(-c3cc(O[C@H](C)c4ccccc4Cl)c(C(N)=O)s3)c2c1,-1.4%,2.08%,4.15%,-2.83%,-2.54%,0.23%,0.19%,2.58%,1.99%,3.77%,1.29%,-3.36%,-2.8%,1.56%,1.62%,3.18%,2.49%,3.24%,2.92%,3.81%
NC(=O)c1cc(-c2ccncc2)cc(-c2ccccc2)c1N,3.97%,4.41%,4.63%,0.2%,-0.82%,-1.87%,-2.65%,-1.34%,-0.01%,-2.69%,-2.35%,1.2%,1.19%,-0.48%,-0.33%,1.32%,-0.36%,4.42%,8.02%,5.42%
